Experimental data published in PubChem BioAssay (EPA / NIEHS).
A structure can be active in one record and inactive in another. Calls of active or inactive are those of the source. The calls were made as follows: active = hit-call score of the fitted dose curve at least 0.9, where 1 is the maximum; inactive = score below 0.9.

Assay: ATG_RORE_CIS: Attagene CIS-FACTORIAL HepG2 Assay for human RAR-related Orphan Receptor Element (RORE) (AID 2282959)
Conditions: HepG2 Attagene cis-factorial RORE reporter, mRNA; actives raise or lower the signal
Protocol: ATG_CIS is a cell-based, multiplexed-readout assay that uses HepG2, a human liver cell line, with measurements taken at 24 hours after chemical dosing in a 24-well plate.ATG_RORE_CIS is one of 52 assay component(s) measured or calculated from the ATG_CIS assay. It is designed to make measurements of mRNA induction, a form of inducible reporter, as detected with fluorescence intensity signals by Reverse transcription polymerase chain reaction (RT-PCR) and Capillary electrophoresis technology.Data from the assay component ATG_RORE_CIS was analyzed into 1 assay endpoint. This assay endpoint, ATG_RORE_CIS, was analyzed with bidirectional fitting relative to DMSO as the negative control and baseline of activity. Using a type of inducible reporter, measures of mRNA for gain or loss-of-signal activity can be used to understand the reporter gene at the transcription factor-level as they relate to the gene RORA and RORB and RORC. Furthermore, this assay endpoint can be referred to as a primary readout, because this assay has produced multiple assay endpoints where this one serves a reporter gene function. To generalize the intended target to other relatable targets, this assay endpoint is annotated to the nuclear receptor intended target family, where the subfamily is orphan.
Human liver HepG2 cells are transiently transfected with multiple reporter transcription units (MRTUs) in 6-well plates using FuGene 6 reagent (Roche; 3 ml FuGene/1 mg DNA). The MRTU constructs are regulated by a cis-regulating element (promoter). […] A major difference between the CIS and TRANS system is that in CIS activities of endogenous TFs are measured, whereas the TRANS assay evaluates changes in activities of exogenous, chimeric NR-Gal4 proteins. […] At the end of 24 hour incubation, total RNA was isolated using TriZol reagent (Invitrogen). The isolated RNA is then reverse-transcribed using oligo(dT) primer and Mo-MLV reverse transcriptase (Invitrogen) with DNAse I (Ambion) treatment for 30 min. The one-tenth of the produced cDNA was amplified by PCR using Taq DNA polymerase (Invitrogen) and two reporter sequence-specific primers. The PCR products were fluorescently labeled by primer extension with 6-arboxyfluorescein (6-FAM) 5'-labeled reporter sequence-specific primer (2 min at 95 C, 20 s at 68 C and 10 min at 72 C) and these products were digested with 5U of HpaI (New England Biolabs) for 2h at 37 C. The fragments were purified using Qiaquick PCR columns (Qiagen), analyzed on an ABI 3130xL genetic analyzer (Applied Biosystems) with peak positions identified by using a set of X-rhodamine (ROX)-labeled MapMarker1000 molecular weight standards (BioVentures). The raw capillary electrophoresis data was processed using Attagraph software (Attagene).

| Compound | outcome | AC50 |
| --- | --- | --- |
| Oc1cccc2cccnc12 | inactive | – |
| CCOC(=O)CP(=O)(OCC)OCC | inactive | – |
| CC(C)(C)CC(C)(C)c1ccc(O)cc1 | inactive | – |
| O=C(O)Cc1ccccc1 | inactive | – |
| CCOP(OCC)OCC | inactive | – |
| ClC(Cl)=C(Cl)C(Cl)=C(Cl)Cl | inactive | – |
| O=C(O)C(F)(F)C(F)(F)C(F)(F)C(F)(F)C(F)(F)C(F)(F)C(F)(F)C(F)(F)C(F)(F)C(F)(F)F | inactive | 24.2 µM (active) |
| C=CCc1ccc(OC)cc1 | inactive | – |
| ClC1=C(Cl)[C@]2(Cl)[C@H]3[C@H]([C@H]4C=C[C@H]3C4)[C@@]1(Cl)C2(Cl)Cl | inactive | – |
| c1cc[c]([Hg][c]2ccccc2)cc1 | – | 25.6 µM (active) |
| COP(=S)(OC)Oc1ccc(Sc2ccc(OP(=S)(OC)OC)cc2)cc1 | – | 37.2 µM (active) |
| Clc1nc(Cl)nc(Cl)n1 | inactive | – |
| NC(=S)Nc1ccccc1 | inactive | – |
| CN(CCCC(=O)c1cccnc1)N=O | inactive | – |
| COP(=O)(OC)O/C(=C\Cl)c1cc(Cl)c(Cl)cc1Cl | inactive | – |
| CCC(=O)c1ccccc1 | inactive | – |
| CNC(=O)O/N=C/C(C)(C)S(C)=O (stereo not given) | inactive | – |
| C[C@]12CCC(=O)C[C@@H]1CC[C@@H]1[C@@H]2CC[C@]2(C)[C@@H](O)CC[C@@H]12 | inactive | 42.3 µM (active) |
| O=Cc1cccc(Oc2ccccc2)c1 | inactive | – |

| Compound | outcome | AC50 |
| --- | --- | --- |
| CCOP(=S)(OCC)SCCS(=O)(=O)CC | inactive | – |
| Nc1ccc(N=Nc2ccc(-c3ccc(N=Nc4c(S(=O)(=O)O)cc5cc(S(=O)(=O)O)c(N=Nc6ccccc6)c(O)c5c4N)cc3)cc2)c(N)c1 | inactive | – |
| CCC(C)(C)c1ccc(O)c(C(C)(C)CC)c1 | inactive | – |
| CCSC(C)CC1CC(=O)C(C(CC)=NOC/C=C/Cl)=C(O)C1 (stereo not given) | inactive | – |
| CC1CN1P(=O)(N1CC1C)N1CC1C (stereo not given) | inactive | – |
| Nc1ccc(Cl)cc1C(=O)c1ccccc1 | – | 15 µM (active) |
| CC(C)OC(=O)Nc1ccccc1 | inactive | – |
| O=C(O)C(Cl)(Cl)Cl | inactive | – |
| Cc1cc(=O)[nH]o1 | inactive | – |
| CCc1ccccc1N | inactive | – |
| C=C(C)C#N | inactive | – |
| CC(C#N)CCC#N (stereo not given) | inactive | – |
| CC1(C)Cc2cccc(O)c2O1 | inactive | – |
| CCN(CC)C(=O)Cl | inactive | – |
| O=C(Nc1ccc2[nH]ccc2c1)c1cc2cc(F)ccc2n1Cc1cccc(F)c1 | inactive | – |
| O=C(O)C(F)(F)C(F)(F)C(F)(F)C(F)(F)C(F)(F)C(F)(F)F | inactive | – |
| CCc1ccccc1C | inactive | – |
| CC(C)c1ccc(CO)cc1 | inactive | – |
| Nc1cccc(Cl)c1 | inactive | – |
